# Screening data: PubChem BioAssay, SRMLSC
# MRP reversal = reversal of MRP1-mediated doxorubicin resistance, primary screen, H69AR cells, doxorubicin co-treatment | H69AR cells + 2 uM doxorubicin, CellTiter-Glo, 72 h | differential viability (reversal), % at 10 µM | hit rate 0.04% among 85,000 | AID 602, 2007;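 active = viability drop by adding the cancer drug above about 55%, with treated viability meeting a 40% cutoff, limit read from the data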;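 also: viability without doxorubicin minus viability with 2 µM doxorubicin for each compound; larger differential means the compound sensitizes cells more to doxorubicin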
# MRP1 act = H69AR viability gain despite doxorubicin, primary screen, MRP-1 activator project, H69AR cells, CellTiter-Glo | viability rescue | viability increase, % at 10 µM | hit rate 0.61% among 140,000 | AID 799, 2007;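 active = viability gain under doxorubicin at or above a set limit, the compound median plus 3 SD, cut at about 4.7% in these data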;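 also: MRP-1 overexpressing cells given doxorubicin 25 µM after compound pretreatment; 18-22 h compound pretreatment then 72 h with doxorubicin before readout; 0% = doxorubicin-only wells and 100% = vehicle-treated cells without doxorubicin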
# * hit, by the source's call; nt = no result shown. The full list was thinned out, with hits kept by preference.
SMILES,MRP reversal,MRP1 act
CCSc1nnc(NC(=O)COc2ccccc2)s1,-6,0
COc1ccccc1N1CCN(C(=O)COc2ccc(Cl)cc2)CC1,-2,6.6*
CC(=O)/C(C#N)=C1\NC(=O)C(Cc2ccc(C)c(C)c2)S1 (stereo not drawn),11,8.8*
COc1ccc(-c2cc3nc(C)cc(C)n3n2)c(OC)c1,-11,nt
Cc1ccc(C(=O)Nc2nc(-c3cccnc3)cs2)o1,10,-4
CCOC(=O)c1nnc(-c2ccccc2)nc1NC,nt,-2
O=c1[nH]c(N/N=C/c2ccccc2Br)nnc1-c1ccccc1,nt,4.8*
Cc1ccc(N2C(N)=C(C#N)C(c3cccnc3)C3=C2CCCC3=O)cc1 (stereo not drawn),-2,-4
Cc1ccc(NC(=O)CN(C)Cc2nc3ccccc3c(=O)[nH]2)c(Br)c1,-2,-2
Cc1sc2ncnc(NCC(c3ccco3)N3CCCC3)c2c1C (stereo not drawn),-13,-4
CCOc1ccccc1C(=O)OCC(=O)Nc1ccc(OC(F)F)cc1,nt,14*
CC(/C=N/NC(=O)c1ccncc1)=C\c1ccccc1,nt,2
Cc1ccc2nc(/N=C(\N)NC(=O)N3c4ccccc4Sc4ccccc43)nc(C)c2c1,nt,8.7*
Cc1cc(NC(=O)c2cc(C(C)C)on2)nn1Cc1ccc(Cl)cc1,-8,6.7*
CC(C)(C)c1ccc(-c2nnc(SCCN3C(=O)c4ccccc4C3=O)o2)cc1,17,-2
Cc1ccsc1C(=O)NNC(=O)Nc1ccc(Cl)c(Cl)c1,nt,0
COc1cc(OC)cc(C(=O)Nn2cc(C(=O)Nc3ccc(F)cc3F)c3ccccc3c2=O)c1,nt,-2
Cc1ccc(-c2nnn(CC(=O)N(c3ccccc3F)C(C(=O)NCC3CCCO3)c3c[nH]c4ccccc34)n2)cc1 (stereo not drawn),nt,8.2*
N#Cc1ccc(NC(=O)c2cc3cc4c5c(c3oc2=N)CCCN5CCC4)cc1,-6,nt
Cc1cccc(-n2ncc3c(N4CCCC4)ncnc32)c1,-15,-1
COC(=O)c1ccc(OC)c(CSc2nnc(COc3ccc(Cl)cc3)o2)c1,10,6.9*
CC(C)CCN(C)C1CCN(C(=O)Nc2c(F)cccc2F)CC1,-21,-1
CCN(CC)S(=O)(=O)c1cc(NC(=O)C(=O)c2c(-c3ccccc3)cc3ccccn23)ccc1C,5,6.9*
CCOC(=O)c1ccc(Oc2nc(NC(C)(C)C)nc(N(C)C)n2)cc1,-5,7.0*
O=C(COC(=O)CNS(=O)(=O)c1cccc(Br)c1)Nc1ccccc1Sc1ccccc1,nt,0
SMILES,MRP reversal,MRP1 act
COc1ccc(C2=[N+](C)CCn3cccc32)c(OC)c1,nt,-2
CC1CC(C)CN(C(=S)Nc2ccc(SC(F)F)cc2)C1 (stereo not drawn),nt,5.0*
Cc1noc(/C=C/N(C)C)c1S(=O)(=O)N1CCCC(C(=O)N2CCCCC2)C1 (stereo not drawn),9,1
O=C(Nc1ccccc1-c1nc2ccccc2s1)c1cccnc1Cl,nt,-1
COc1cc(C)ccc1N(CCCN1C(=O)c2cccc3cccc(c23)C1=O)C(=O)c1cccs1,nt,8.7*
O=C(NCCc1ccc(Cl)cc1)c1nnc(Cc2ccc(Cl)cc2)o1,0,1
CC(=O)Nc1cc(NC(C)=O)cc(C(=O)NC(C)(C)C)c1,7,-1
O=C(CCCO)N/N=C/c1ccccc1[N+](=O)[O-],nt,-2
CCCCOc1ccc(-c2cnc3ccccc3n2)cc1,nt,1
CCOC(=O)c1sc(NS(=O)(=O)c2ccccc2Cl)nc1C,-11,-3
CC(CCc1ccccc1)NC(=O)c1nnc(Cc2ccc(Cl)cc2)o1 (stereo not drawn),-10,9.9*
CC1=NN(c2ccc(C)c(C)c2)C(=O)C1C(c1cccc(O)c1)C1C(=O)N(c2ccc(C)c(C)c2)N=C1C (stereo not drawn),nt,-4
COc1cc(-c2nnc3sc(-c4ccccn4)nn23)cc(OC)c1OC,1,nt
Cc1onc(-c2ccccc2Cl)c1C(=O)Nc1nnc(-c2ccc(Br)cc2)s1,-8,7.2*
Cc1cc(N2CCN(c3cccc(C)c3C)CC2)nc(-c2ccccc2)n1,14,5.1*
COc1ccc(-c2ocnc2C(=O)Nc2ccccc2N2CCCCC2)cc1,-13,7.2*
CC(C)=NN/C(N)=N/C(=S)Nc1ccc(C)cc1,nt,-3
COC(=O)Nc1ccc(S(=O)(=O)Nc2ccc(C)cc2)cc1,nt,0
C=CCn1c(Cc2cccs2)nnc1SCC(=O)Nc1cc(OC)cc(OC)c1,5,-2
CN(C)c1cccc(C(=O)Nc2cc(C(F)(F)F)ccc2-n2cnc3ccccc32)c1,nt,-2
CCCCCn1c(CN2CCCCC2CC)nc2c1c(=O)n(C)c(=O)n2C (stereo not drawn),23,nt
COc1ccccc1-c1nnc(SC2CCc3ccccc3NC2=O)s1 (stereo not drawn),1,6.3*
Cc1cc(Br)ccc1NC(=O)CNC(=O)CN(C)Cc1nc2ccccc2c(=O)[nH]1,-19,4.9*
CCCCC(=O)Nc1cccc(C(=O)N/N=C/c2ccc(OC)cc2OC)c1,nt,-3
COc1cccc(OC)c1OCCCOc1ccc(C)cc1Br,nt,1
SMILES,MRP reversal,MRP1 act
O=C(CSC1=NCCN1)C1COc2ccccc2O1 (stereo not drawn),-14,-1
CCSc1nc2ccc(OC)cc2cc1C#N,15,-3
O=C(NCCc1ccccc1)C(=O)Nc1nccs1,nt,-2
CNC[C@H](O)c1cccc(O)c1,-2,-1
C=CCn1c(SCC(=O)Nc2ccc(-c3nc4ccc(C)cc4s3)cc2)nnc1-c1ccccc1,nt,0
CC(C)C(=O)N1CCN(c2ccccc2NC(=O)c2cccc(Cl)c2)CC1,78*,-3
O=C(/C=C/c1cccs1)N1CCN(c2ccccc2F)CC1,nt,-2
CCCCNC(C(=O)Nc1ccc([N+](=O)[O-])cc1Br)c1ccccc1 (stereo not drawn),nt,0
O=C(NC1CCCCC1)c1sc(N2CCOCC2)nc1-c1ccccc1,nt,-2
Cc1c(C(=O)OC(C)C)sc(N)c1C(=O)OC(C)C,nt,5.4*
CC1CCN(S(=O)(=O)c2ccc(S(=O)(=O)N3CCC4(CC3)OCCO4)cc2)CC1,nt,-2
COP(=O)(OC)c1nc(-c2ccccc2)oc1N1CCOCC1,nt,-3
COc1ccc(-c2cc3nc(C)cc(N4CC(C)CC(C)C4)n3n2)cc1 (stereo not drawn),7,5.1*
Cc1cccc(-c2cc3nc(-c4ccccc4)cc(N4CCC5(CC4)OCCO5)n3n2)c1,-6,0
Cc1cc(C)c(S(C)(=O)=O)c(Sc2ccc(Cl)cc2)n1,nt,5.4*
COC(=O)C1=C(C)NC(C)=C(C(=O)OC)C1c1ccccc1OCc1c(C)no[n+]1[O-],6,9.0*
COCCn1c(-c2ccccc2)cnc1SCC(=O)Nc1cccc2ccccc12,nt,-3
CCOC(=O)c1c(NC(=O)CSc2nc3ccccc3s2)sc(C)c1C,nt,-2
CCOc1ccccc1N(CC(=O)OC)S(=O)(=O)c1ccccc1,2,-1
